In PubChem BioAssay (NCI):
This is part of a sample that, as a whole, favours compounds with a hit. Of some 83,000 tested, about 20% had one in any assay.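 For each line, cells grew in 96-well plates with the test compound present at a single concentration for 48 hours.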 Calls of active or inactive are those of the source. Rule for the calls: active = growth percent below 10; inactive = the rest.

Legend:
Experiment in all cases: NCI-60 one-dose screen, 48 h (100 = growth as untreated, 0 = no growth, -100 = all killed)
Conditions in all cases: 10 µM unless noted
NCI-H23 lung = system: NCI-H23 lung
NCI-H226 lung = system: NCI-H226 lung
NCI-H322M lung = system: NCI-H322M lung
HOP-62 NSCLC = system: HOP-62 NSCLC
NCI-H460 lung = system: NCI-H460 lung
HOP-92 NSCLC = system: HOP-92 NSCLC
NCI-H522 lung = system: NCI-H522 lung
A549/ATCC NSCLC = system: A549/ATCC NSCLC
786-0 renal = system: 786-0 renal
COLO 205 colon = system: COLO 205 colon
DU-145 prostate = system: DU-145 prostate
K-562 leukemia = system: K-562 leukemia
MALME-3M melanoma = system: MALME-3M melanoma
MDA-MB-231 breast = system: MDA-MB-231 breast
RXF 393 renal = system: RXF 393 renal
SF-268 CNS = system: SF-268 CNS
SF-295 CNS = system: SF-295 CNS
SF-539 CNS = system: SF-539 CNS
UACC-257 melanoma = system: UACC-257 melanoma
M14 melanoma = system: M14 melanoma

Measured: growth

CN[C@@H](C)C(=O)N[C@H]1CCS[C@H]2CC(C)(C)[C@@H](C(=O)N[C@H]3c4ccccc4C[C@H]3OCC#CC#CCO[C@@H]3Cc4ccccc4[C@@H]3NC(=O)[C@H]3N4C(=O)[C@@H](NC(=O)[C@H](C)NC)CCS[C@H]4CC3(C)C)N2C1=O
inactive: NCI-H23 lung 57.6% | NCI-H226 lung 129% | NCI-H322M lung 92.4% | HOP-62 NSCLC 66.8% | NCI-H460 lung 114% | HOP-92 NSCLC 79.4% | NCI-H522 lung 56.9% | A549/ATCC NSCLC 95.3% | 786-0 renal 99.2% | COLO 205 colon 103% | DU-145 prostate 101% | K-562 leukemia 100% | SF-268 CNS 124% | SF-295 CNS 86.8% | UACC-257 melanoma 101% | M14 melanoma 103%
active: MALME-3M melanoma -42.8% | MDA-MB-231 breast -51.2% | RXF 393 renal 2.22% | SF-539 CNS -43.6%

CN1CCN(C(=O)[C@]23CCC(C)(C)C[C@H]2C2=CC[C@@H]4[C@@]5(C)C/C(=C/c6cccnc6)C(=O)C(C)(C)[C@@H]5CC[C@@]4(C)[C@]2(C)CC3)CC1
inactive: NCI-H23 lung 72.8% | NCI-H226 lung 79.7% | NCI-H322M lung 96.3% | HOP-62 NSCLC 85.2% | NCI-H460 lung 31.9% | HOP-92 NSCLC 40.7% | NCI-H522 lung 49.4% | A549/ATCC NSCLC 47% | 786-0 renal 73.7% | COLO 205 colon 42.9% | DU-145 prostate 71.6% | K-562 leukemia 10.9% | MALME-3M melanoma 63.4% | MDA-MB-231 breast 59.8% | RXF 393 renal 64.9% | SF-268 CNS 68.3% | SF-295 CNS 74% | SF-539 CNS 80% | UACC-257 melanoma 43.7% | M14 melanoma 57.5%

C=C1C(=O)O[C@H]2[C@H]1CC/C(COC(=O)NCc1c[nH]c3ccc(Br)cc13)=C\CC[C@@]1(C)O[C@@H]21
inactive: NCI-H23 lung 29.4% | NCI-H322M lung 74% | HOP-62 NSCLC 58.5% | NCI-H460 lung 24.1% | A549/ATCC NSCLC 49.1% | SF-295 CNS 60.9%
active: NCI-H226 lung 4.62% | HOP-92 NSCLC -46.3% | NCI-H522 lung -89.9% | 786-0 renal -47.7% | COLO 205 colon -78.2% | DU-145 prostate -88.6% | K-562 leukemia 0.98% | MALME-3M melanoma -45.4% | MDA-MB-231 breast -52.7% | RXF 393 renal -87.7% | SF-268 CNS 3.85% | SF-539 CNS -36.9% | UACC-257 melanoma -39.6% | M14 melanoma -40.8%

CCOC(=O)[C@@H](C)C[C@H](Cc1ccccc1)NC(=O)c1csc([C@@H](C[C@H](C(C)C)N(C)C(=O)[C@@H](NC(=O)[C@H]2C[C@H](O[Si](C)(C)C(C)(C)C)CCN2C)C(C)C)OC(C)=O)n1
inactive: NCI-H23 lung 17.6% [9.25 µM] | NCI-H322M lung 25% [9.25 µM] | MALME-3M melanoma 18.1% [9.25 µM] | UACC-257 melanoma 21.3% [9.25 µM]
active: NCI-H226 lung -39.2% [9.25 µM] | HOP-62 NSCLC 0.247% [9.25 µM] | NCI-H460 lung -23.9% [9.25 µM] | HOP-92 NSCLC -9.53% [9.25 µM] | NCI-H522 lung -46.7% [9.25 µM] | A549/ATCC NSCLC 7.91% [9.25 µM] | 786-0 renal -5.36% [9.25 µM] | COLO 205 colon -72.6% [9.25 µM] | DU-145 prostate -21.4% [9.25 µM] | K-562 leukemia 3.46% [9.25 µM] | MDA-MB-231 breast -34.7% [9.25 µM] | RXF 393 renal -10.3% [9.25 µM] | SF-268 CNS 4.82% [9.25 µM] | SF-295 CNS -15.6% [9.25 µM] | SF-539 CNS -49.7% [9.25 µM] | M14 melanoma -42.2% [9.25 µM]

C/C(=N\NC(=O)CSc1nc2ccccc2c(=O)n1CCc1ccc(S(N)(=O)=O)cc1)c1ccccn1
active: COLO 205 colon 8.47%
inactive: NCI-H23 lung 50.4% | NCI-H226 lung 43.4% | NCI-H322M lung 25.9% | HOP-62 NSCLC 25.2% | NCI-H460 lung 12.1% | HOP-92 NSCLC 67.5% | NCI-H522 lung 18.9% | A549/ATCC NSCLC 21.1% | 786-0 renal 34.8% | DU-145 prostate 44.1% | K-562 leukemia 25.2% | MALME-3M melanoma 36.5% | MDA-MB-231 breast 27.4% | RXF 393 renal 52.8% | SF-268 CNS 34.3% | SF-295 CNS 13.4% | SF-539 CNS 29.8% | UACC-257 melanoma 45.9% | M14 melanoma 17.6%

COc1cc2c(-c3cc4c(cc3CNCCc3ccc5c(c3)OCO5)OCO4)cccc2c(OC)c1O
inactive: NCI-H23 lung 80.5% | NCI-H226 lung 92.2% | NCI-H322M lung 84.6% | HOP-62 NSCLC 70.9% | NCI-H460 lung 91.2% | HOP-92 NSCLC 66.4% | NCI-H522 lung 79.1% | A549/ATCC NSCLC 92.3% | 786-0 renal 90.1% | COLO 205 colon 117% | DU-145 prostate 95.8% | K-562 leukemia 20% | MALME-3M melanoma 103% | MDA-MB-231 breast 69.4% | RXF 393 renal 74.9% | SF-268 CNS 68% | SF-295 CNS 92.2% | SF-539 CNS 88.4% | UACC-257 melanoma 96.1% | M14 melanoma 84.4%

Cc1ccccc1NS(=O)(=O)c1cccc(C(=O)Nc2ccc(Br)cc2)c1
inactive: NCI-H23 lung 18.5% [25 µM] | NCI-H226 lung 29.1% [25 µM] | NCI-H322M lung 64.2% [25 µM] | HOP-62 NSCLC 80.7% [25 µM] | NCI-H460 lung 35.8% [25 µM] | HOP-92 NSCLC 21.1% [25 µM] | NCI-H522 lung 39.6% [25 µM] | A549/ATCC NSCLC 38.1% [25 µM] | 786-0 renal 53.6% [25 µM] | COLO 205 colon 52.4% [25 µM] | DU-145 prostate 57.8% [25 µM] | K-562 leukemia 23.1% [25 µM] | MALME-3M melanoma 18% [25 µM] | MDA-MB-231 breast 56% [25 µM] | RXF 393 renal 60.7% [25 µM] | SF-268 CNS 36.5% [25 µM] | SF-295 CNS 19.7% [25 µM] | SF-539 CNS 57.3% [25 µM] | UACC-257 melanoma 27.4% [25 µM] | M14 melanoma 35.5% [25 µM]
